Screening results from PubChem BioAssay.
Shown are actives, neighbours in structure and some others; about 19% of the full set was active somewhere.
HT1080NT lethal = qHTS for induction of synthetic lethality in tumor cells producing 2HG: qHTS for the HT-1080-NT fibrosarcoma cell line | HT-1080-NT fibrosarcoma viability, CellTiter-Glo ATP luminescence, 48 h | Potency, µM (top dose mostly 46.1 µM), actives largely listed as cytotoxic | 360,000 compounds, 1.6% hits;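 further: NT is the 2HG producing partner of a matched IDH1 knockdown line; nearly all actives have a fitted effect of over 55% in size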
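HT-1080-NT; 750 cells/well; 5% FBS RPMI; 48 h compound, 37 degrees C; CellTiter-Glo luminescence; curve fitting and curve-class assignment.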
DT40 TDP1 CPT = qHTS for Inhibitors of human tyrosyl-DNA phosphodiesterase 1 (TDP1): qHTS in cells in presence of CPT; chicken DT40 Tdp1-/-;hTDP1 cells + 20 nM CPT, ATP luminescence, 48 h; Potency, µM (doses to about 46.2 µM), actives largely listed as inhibitors; 420,000 compounds, 12% hits; AID 686979, 2013; further: nearly all actives have a fitted effect of over 55% in size
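Cell growth measured by CellTiter-Glo luminescence after a minimum 48 h, 37 C compound exposure with 20 nM CPT in Tdp1-knockout DT40 cells stably expressing hTDP1, seeded 400/well; qHTS titration format.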
IL-1B inflam inh = qHTS for Inhibitors of Inflammasome Signaling: IL-1-beta AlphaLISA Primary Screen; THP-1 LPS/ATP IL-1B secretion, AlphaLISA, 16 h; hits give low values; activity change, % at 57.5 µM; 360,000 compounds, 4.7% hits; AID 743279, 2014; in the data active means activity change below about -50%; inconclusive means mostly about -30% to -49%
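Secreted IL-1B measured by AlphaLISA bead assay after 16 h compound exposure of THP-1 cells; compounds (final up to 57.5 uM) added 1 h before LPS (250 ng/mL) and ATP (1.25 mM) stimulation; lower signal means less secretion.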
TDP1 cell noCPT = qHTS for Inhibitors of human tyrosyl-DNA phosphodiesterase 1 (TDP1): qHTS in cells in absence of CPT | DT40 Tdp1-/- hTDP1 cells, no CPT, ATP luminescence, 48 h | Potency, µM (titrated, usually from 46.2 µM), usual class: inhibitors | 420,000 compounds, 15% hits | AID 686978, 2013; further: nearly all actives have a fitted effect of over 55% in size
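No-CPT arm: Tdp1-/-;hTDP1 DT40 cells (400/well) plus compounds, incubated ≥48 hr at 37 °C. Readout CellTiter-Glo luminescence.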
HT1080 IDH1KD tx = qHTS for induction of synthetic lethality in tumor cells producing 2HG: qHTS for the HT-1080-IDH1KD cell line; AID 686971, 2013; Potency, µM (titrated, usually from 46.1 µM), most hits filed as cytotoxic; HT-1080 IDH1 knockdown viability, ATP luminescence, 48 h; 360,000 compounds, 2% hits
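HT-1080-IDH1KD cells (IDH1 knocked down), 750/well in RPMI with 5% FBS, treated with compound 48 h at 37 degrees C. Viability by CellTiter-Glo luminescence, normalised to DMSO and no-cell wells; concentration-response curves classed.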
A number is an active result; n = inactive; u = inconclusive; x = no result given; [ ] = remark or other dose. Unless noted, the call rests on the fitted dose curve; in most records, active means well fitted curve in the direction sought with a large enough effect; inconclusive means small, poorly fitted or top-dose-only effect, or another doubt; inactive means no such curve, though single readings can be large; an effect the other way counts as inactive or inconclusive.

SMILES	HT1080NT lethal	DT40 TDP1 CPT	IL-1B inflam inh	TDP1 cell noCPT	HT1080 IDH1KD tx
CCOc1cc(/C=N/O)ccc1OCc1ccc([N+](=O)[O-])cc1	n	u	n	n	n
O=[N+]([O-])c1ccc(N/N=C/c2ccc[nH]2)cc1	n	u	-77	23µM	n
C/C(CS(=O)(=O)c1ccc(Cl)cc1)=N/NC(N)=S	n	n	n	n	n
COCCn1c(=O)c(C)nc2cnc(Nc3cccc(OC)c3)nc21	x	u	x	n	x
CCOC(=O)c1c(C)[nH]c(C(=O)N/N=C\c2ccccc2Cl)c1C	u	16µM	n	16µM	15µM
CCCCCCn1c(SCC(=O)Nc2cc(C)on2)nc2ccccc2c1=O	n	u	n	10µM	u
Cc1ccc(SCC(=O)NC(=O)c2ccc(S(=O)(=O)N(C)C)cc2)cc1C	n	n	n	u	n
CCOC(=O)C1CCN(c2nc3cc(OC)ccc3cc2C#N)CC1	n	n	n	n	n
O=C(COC(=O)CCc1ccccc1)Nc1ncc(Cl)cc1Cl	n	n	n	n	n
O=C(/C=C/c1ccc(Br)o1)NC(c1ccccc1)c1ccccc1	n	9.2µM	u	u	n
Cc1ccc(-c2nn(-c3ccccc3)c3[nH]c(=O)c(CNCc4ccccc4)cc23)cc1	u	u	-58	u	u
CCc1cccc(C)c1NS(=O)(=O)c1c(C(=O)N2CCC(C)CC2)c(C)n(C)c1C	x	18µM	x	u	x
Cc1nc(-n2nc(C)c(Cc3ccccc3Cl)c2C)sc1C(=O)Nc1ccccc1F	x	n	x	n	x
CCCOc1ccc(C(=O)N(Cc2cccs2)c2ccc(C)cc2)cc1	x	n	x	n	x
CC1CCc2sc(C(=O)OCC(=O)NCc3ccc(F)cc3)cc2C1 (stereo unspecified)	u	21µM	n	15µM	21µM
COc1c2c(cc3c1C(CC(O)Cc1ccccc1)N(C)CC3)OCO2 (stereo unspecified)	n	u	n	10µM	n
CCOCC(=O)N1CCc2ccccc21	n	n	n	18µM	n
Cc1cccc(OCCCC(=O)NNC(=O)c2ccccn2)c1	u	6.5µM	n	7.3µM	u
Cc1cc(Cl)c(S(=O)(=O)N2CCN(c3ccccn3)CC2)cc1OCC(=O)NC1CCCCC1	u	u	u	20.6µM	n
CCCOc1cc(C)c(S(=O)(=O)NCCOC)cc1C	n	26µM	n	u	n
Cc1ccc(C(=O)NNC(=S)NC(=O)c2ccccc2)cc1	u	18µM	n	16µM	u
Cc1c(CCC(=O)NCCCN2CCCC2=O)c(=O)oc2c(C)c(O)ccc12	n	n	n	n	n
O=C(O)COc1ccccc1C=NNc1ccc([N+](=O)[O-])cc1S(=O)(=O)Nc1ccc(Cl)cc1	n	n	n	n	n
COc1ccc(-c2cnnc(N/N=C/c3ccc(O)c(O)c3)n2)cc1	u	7.31µM	n	9.2µM	u
Cc1ccc(S(=O)(=O)Nc2ccccc2CNc2ccc(Br)cn2)cc1	n	u	n	29.1µM	n
SMILES	HT1080NT lethal	DT40 TDP1 CPT	IL-1B inflam inh	TDP1 cell noCPT	HT1080 IDH1KD tx
c1ccc(C[C@H]2CN=C(Nc3ccccc3)N2CCCC2CCCC2)cc1	u	u	n	16µM	u
Cc1cccc(C)c1NC(=O)N1CCN(c2nc3ccccc3s2)CC1	n	12µM	n	u	u
COc1ccc(NC(=O)Cn2c(=O)oc3cc(S(=O)(=O)N4CCCCC4C)ccc32)cc1 (stereo unspecified)	x	18µM	x	21µM	x
Cc1ccccc1Cn1c(C)c(C(=O)N(C)Cc2ccc(F)cc2)sc1=O	n	u	n	18.4µM	n
CCOc1ccc(-c2cc(-c3nc(-c4cc(OC)c(OC)c(OC)c4)no3)[nH]n2)cc1	x	9.2µM	x	9.2µM	x
CC1CCN(S(=O)(=O)c2ccc3nc(NCc4ccccc4)ccc3c2)CC1	x	10.3µM	x	10.3µM	x
COc1ccc(OC)c(Nc2nc(-c3sc(NC(=O)CC(C)C)nc3C)cs2)c1	n	15µM	n	16µM	u
CCOC(=O)c1c(-c2ccc(F)cc2)csc1NC(=O)c1c(-c2ccccc2)noc1C	n	u	n	21µM	u
O=C(N/N=C/C(Br)=C\c1ccccc1)c1n[nH]c2c1CCC2	0.316µM	0.231µM	n	0.231µM	0.562µM
Cc1ccc(C)c2sc(NC(=O)c3nc4ccccc4s3)nc12	n	u	n	u	n
COc1ccc(/C=N/S(=O)(=O)c2ccc(C)cc2)cc1	n	n	n	n	n
Cc1cc(S(=O)(=O)Nc2cccc(-c3ccc(N4CCOCC4)nn3)c2)c(C)cc1Cl	x	n	x	n	x
COc1ccc(S(=O)(=O)Nc2ccccn2)cc1C(=O)Nc1ccccc1	n	n	n	n	n
CCOC(=O)[C@@H]1[C@H]2COc3cc(OC)ccc3[C@H]2N2C(=O)N(c3ccc(OC)cc3)C(=O)[C@]12C	n	u	n	u	n
CC(NC(=O)c1cccnc1)c1nnc2n1CCN(Cc1ccc(-c3ccccc3Cl)o1)CC2 (stereo unspecified)	x	n	x	n	x
O=C(NC1CCN(Cc2ccc(F)cc2)CC1)c1ccccc1	n	n	n	n	n
COc1ccc(S(=O)(=O)N2CCN(C(=O)c3cc4c(s3)CCC4)CC2)cc1	n	u	n	u	n
COC(=O)[C@@H](NCc1cccc(CN[C@H](C(=O)OC)C(C)C)c1)C(C)C	n	n	n	n	n
O=C(Nc1ccncc1)C1COc2ccccc2O1 (stereo unspecified)	n	u	n	n	n
CCOn1c(=O)c[n+]([O-])c2ccccc21	n	n	n	n	n
CCCN(CCC)CCNC(=O)C1c2ccccc2C(=O)N2CCc3ccccc3C12 (stereo unspecified)	n	n	n	n	n
COc1ccc(CNC(=O)c2sc(=O)n(Cc3ccc(S(=O)(=O)N(C)C)cc3)c2C)cc1	n	u	n	u	u
CNCC(O)CN(c1ccccc1)c1ccccc1 (stereo unspecified)	n	u	u	u	n
Cc1ccc2nc(N/N=C/c3ccccc3C#N)nc(-c3ccccc3)c2c1	n	u	-73.2	23.1µM	n
Cc1c(Cl)cccc1NC(=O)C1COc2ccccc2O1 (stereo unspecified)	n	n	u	n	n
COc1ccc(C2=Nc3ccc(F)cc3NC(c3cccc(C(F)(F)F)c3)=N2)cc1	x	23µM	x	u	x
